TDP1 cell noCPT: qHTS for Inhibitors of human tyrosyl-DNA phosphodiesterase 1 (TDP1): qHTS in cells in absence of CPT | DT40 Tdp1-/- hTDP1 cells, no CPT, ATP luminescence, 48 h | Potency, µM (titrated, usually from 46.2 µM), without a hit: top-dose activity change, negative = growth inhibition, most hits filed as inhibitors | 15% of 420,000 active | AID 686978, 2013; note: potency is the fitted concentration of half-maximal effect; % is set by controls: 0 for no effect and ±100 for the full control effect; nearly all actives have a fitted effect of over 55% in size
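Camptothecin absent (DMSO only). Human TDP1-complemented DT40 knockout cells, 400 cells/well, 37 °C for minimum 48 hr; ATP measured via CellTiter-Glo, 30 min dark incubation, luminescence.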
TDP1 inh: qHTS Assay for Inhibitors of Tyrosyl-DNA Phosphodiesterase (TDP1); Tyrosyl-DNA phosphodiesterase 1 (Homo sapiens), Q9NUW8; recombinant TDP1, AlphaScreen DNA substrate cleavage; Potency, µM (highest dose often 130 µM), inactives show at the top dose activity change, negative = inhibition, usual class: inhibitors; 0.28% of 350,000 active; note: potency is the fitted concentration of half-maximal effect; % is set by controls: 0 for no effect and ±100 for the full control effect; nearly all actives have a fitted effect of over 40% in size
Target sequence (Q9NUW8 whole entry, looked up): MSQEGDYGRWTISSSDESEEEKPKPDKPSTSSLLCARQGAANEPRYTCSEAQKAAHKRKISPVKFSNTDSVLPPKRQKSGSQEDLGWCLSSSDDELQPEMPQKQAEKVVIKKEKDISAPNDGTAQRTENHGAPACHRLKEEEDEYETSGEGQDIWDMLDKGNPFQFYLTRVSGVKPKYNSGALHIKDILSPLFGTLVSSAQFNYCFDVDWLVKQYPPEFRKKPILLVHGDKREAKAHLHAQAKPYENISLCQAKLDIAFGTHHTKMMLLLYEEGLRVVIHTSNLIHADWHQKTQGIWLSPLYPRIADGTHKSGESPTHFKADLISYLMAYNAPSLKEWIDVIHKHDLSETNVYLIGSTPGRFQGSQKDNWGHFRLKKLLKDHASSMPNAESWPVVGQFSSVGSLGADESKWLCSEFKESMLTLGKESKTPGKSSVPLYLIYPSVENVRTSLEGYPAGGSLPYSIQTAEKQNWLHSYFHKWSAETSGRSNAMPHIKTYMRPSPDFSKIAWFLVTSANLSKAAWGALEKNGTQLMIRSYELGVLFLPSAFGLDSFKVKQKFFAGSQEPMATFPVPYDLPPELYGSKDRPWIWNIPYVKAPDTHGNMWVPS
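E. coli-derived human Tdp1, 1 nM final. Cpd preinc 15 min RT; substrate 15 nM final, 5 min RT; AS bead mix 10 ug/ml final, 10 min RT. Signal loss = tyrosine-FITC cleavage. No-enzyme wells = max signal.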
IL1B secr inh: qHTS for Inhibitors of Inflammasome Signaling: IL-1-beta AlphaLISA Primary Screen. activity change, % at 57.5 µM. 4.7% of 360,000 active. AID 743279, 2014. THP-1 LPS/ATP IL-1B secretion, AlphaLISA, 16 h; hits give low values; in the data active = activity change below about -50%; inconclusive = mostly about -30% to -49%; note: % is set by controls: 0 for no effect and ±100 for the full control effect
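THP-1 cells pretreated 1 hr with compounds (up to 57.5 uM final), then stimulated with LPS (250 ng/mL final) plus ATP (1.25 mM final); secreted IL-1B measured by AlphaLISA after 16 hr, decreased signal indicating inhibition.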
HepG2 viability: qHTS for Inhibitors of TGF-b: Cytotox Counterscreen | HepG2 CAGA-GFP viability, ATP luminescence, 18 h | Potency, µM (highest dose often 46.1 µM), for the others: top-dose activity change, negative = cytotoxicity, usual class: cytotoxic | 0.76% of 410,000 active | AID 588856, 2011; note: potency is the fitted concentration of half-maximal effect
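CellTiter-Glo luminescence gave cytotoxicity after 18 hours at 37 degrees C. The cells were HepG2 CAGA-GFP in 1% FBS DMEM, stimulated with 500 pg/mL TGF-beta after compound addition. %Activity was normalised to no-cell wells (complete cell-killing) and DMSO (no toxicity), and curves were fitted and classified.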
TGFb inhibitor: qHTS for Inhibitors of TGF-b | AID 588855, 2011 | HepG2 CAGA-GFP TGF-b/SMAD3 reporter, GFP fluorescence, 18 h; TGF-beta stimulated, 500 pg/mL final | Potency, µM (highest dose often 46.1 µM), for inactives: at the top dose activity, negative = inhibition, most hits filed as inhibitors | 1.2% of 410,000 active; note: potency is the fitted concentration of half-maximal effect; % is set by controls: 0 for no effect and ±100 for the full control effect; nearly all actives have a fitted effect of over 65% in size
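Inhibition of TGF-beta-driven CAGA-GFP reporter expression in HEPG2 cells is measured by cellular GFP fluorescence after 18 h stimulation with 500 pg/mL recombinant TGF-beta in 1% FBS medium at 37 degrees C.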
DT40 TDP1 CPT: qHTS for Inhibitors of human tyrosyl-DNA phosphodiesterase 1 (TDP1): qHTS in cells in presence of CPT; 12% of 420,000 active; Potency, µM (series often up to 46.2 µM), for the others: at the highest dose activity change, negative = growth inhibition, actives largely listed as inhibitors; chicken DT40 Tdp1-/-;hTDP1 cells + 20 nM CPT, ATP luminescence, 48 h; note: potency is the fitted concentration of half-maximal effect; % is set by controls: 0 for no effect and ±100 for the full control effect; nearly all actives have a fitted effect of over 55% in size
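Cell growth measured by CellTiter-Glo luminescence after a minimum 48 h, 37 C compound exposure with 20 nM CPT in Tdp1-knockout DT40 cells stably expressing hTDP1, seeded 400/well; qHTS titration format.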
* = called active by the depositor. A selection: hits, their analogues and other compounds. The true share with any hit is near 19%. Unless noted, calls come from the whole dose curve; as a rule, active = well fitted curve in the direction sought with a large enough effect; inconclusive = small, poorly fitted or top-dose-only effect, or another doubt; inactive = no such curve, though single readings can be large; an effect the other way counts as inactive or inconclusive.

Results for O=C(Nc1ccc(OCC(F)(F)C(F)F)c(C(F)(F)F)c1)c1ccc(Cl)cc1 ?
TDP1 cell noCPT: inconclusive; IL1B secr inh: -104*; HepG2 viability: 18µM*; TGFb inhibitor: inconclusive; DT40 TDP1 CPT: 23µM*

What do the screens show for `O=C(CSc1nc(=O)[nH]c2c1CCC2)NCc1ccc(F)cc1`?
TDP1 cell noCPT: -10%; TDP1 inh: 0%; HepG2 viability: 3%; TGFb inhibitor: -20%; DT40 TDP1 CPT: 17%

Results for CCCCn1cc(S(=O)(=O)c2ccc(C)c(C)c2)c(=O)c2cc(F)c(N3CCN(C)CC3)cc21 ?
TDP1 cell noCPT: inconclusive; TDP1 inh: 2%; HepG2 viability: -14%; TGFb inhibitor: -2%; DT40 TDP1 CPT: -4%

What do the screens show for `CCC(CC)c1nc(C#N)c(NCc2ccccc2)o1`?
TDP1 cell noCPT: 21µM*; TDP1 inh: -5%; IL1B secr inh: 1; HepG2 viability: -10%; TGFb inhibitor: inconclusive; DT40 TDP1 CPT: 23µM*

Results for COc1ccc(N2CC(C(=O)Nc3nc4ccc(OC)cc4s3)CC2=O)cc1 (stereo unspecified) ?
TDP1 cell noCPT: inconclusive; IL1B secr inh: -5; HepG2 viability: -23%; TGFb inhibitor: 4%; DT40 TDP1 CPT: -3%

What do the screens show for `Cc1cccc(NC(=O)Cn2cc(C(=O)C3CCCCC3)c3ccccc32)c1C`?
TDP1 cell noCPT: inconclusive; TDP1 inh: 1%; HepG2 viability: -21%; TGFb inhibitor: inconclusive; DT40 TDP1 CPT: inconclusive

What do the screens show for `COc1ccccc1NS(=O)(=O)c1cccc(C(=O)NCC(c2ccccc2OC)N2CCCC2)c1` (stereo unspecified)?
TDP1 cell noCPT: inconclusive; TDP1 inh: -3%; IL1B secr inh: -5; HepG2 viability: -37%; TGFb inhibitor: -6%; DT40 TDP1 CPT: inconclusive

How did CCCS(=O)(=O)N1CCC(C(=O)NCCCN(CC)c2cccc(C)c2)CC1 do in these assays?
TDP1 cell noCPT: inconclusive; TDP1 inh: 0%; IL1B secr inh: -5; HepG2 viability: -12%; TGFb inhibitor: 4%; DT40 TDP1 CPT: inconclusive

Results for CCCCCSc1nnc2c(n1)OC(CC)Nc1ccc(Br)cc1-2 (stereo unspecified) ?
TDP1 cell noCPT: inconclusive; TDP1 inh: 2%; HepG2 viability: -32%; TGFb inhibitor: -13%; DT40 TDP1 CPT: inconclusive

How did COc1cccc(NC(=O)Cn2c(=O)n(CCCC(=O)NCc3ccc4c(c3)OCO4)c(=O)c3ccccc32)c1 do in these assays?
TDP1 cell noCPT: -3%; TDP1 inh: 5%; HepG2 viability: -4%; TGFb inhibitor: 3%; DT40 TDP1 CPT: -12%

What do the screens show for `CCSc1nnc(NC(=O)NC(CC)(C(F)(F)F)C(F)(F)F)s1`?
TDP1 cell noCPT: 15µM*; TDP1 inh: -1%; IL1B secr inh: inconclusive; HepG2 viability: -86%; TGFb inhibitor: 13µM*; DT40 TDP1 CPT: inconclusive

What do the screens show for `COCCNC(=S)N/N=C(\C)c1ccc(-n2ccnc2)cc1`?
TDP1 cell noCPT: 3.5µM*; TDP1 inh: 9%; IL1B secr inh: 74; HepG2 viability: -22%; TGFb inhibitor: inconclusive; DT40 TDP1 CPT: 4.5µM*

Results for CCOC(=O)c1cc2c(=O)n3ccccc3nc2n(CC2CCCO2)c1=NC(=O)/C=C/c1ccccc1 (stereo unspecified) ?
TDP1 cell noCPT: 15µM*; TDP1 inh: 0%; IL1B secr inh: inconclusive; HepG2 viability: -17%; TGFb inhibitor: -2%; DT40 TDP1 CPT: inconclusive

Compound activity: PubChem, National Center for Advancing Translational Sciences (NCATS)
